An excerpt weighted towards active compounds, which were near 2.5% of everything screened.
MEKK2 mut-MEK5: signal of MEK5 binding to mutant human MEKK2 PB1 domain; bead flow cytometry, Alexa488-MEK5 binding to MEKK2 mutant; percent response, % at 10 µM; hit rate 0.35% among 290,000; AID 1530; in the data active means percent response above about 24%, passing the limit was not always enough
MEKK2wt PB1 HTS: raises or lowers MEK5 binding to wildtype human MEKK2 PB1 domain; bead flow cytometry, Alexa488-MEK5 binding to MEKK2 WT; actives lie on both sides; Q9Y2U5; binding response (% of control), % at 10 µM; hit rate 1.1% among 290,000; in the data active means binding response below about 67% or above about 130%
MEKK3 PB1 HTS: raises or lowers MEK5 binding to the human MEKK3 PB1 domain; AID 1529; hit rate 1.4% among 290,000; binding response (% of control), % at 10 µM; bead-based flow cytometry, Alexa488-MEK5 binding to MEKK3; actives lie on both sides; 0 = blocked by unlabeled MEK5, 100 = vehicle; Q99759;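 active means binding response more than 3 SD above or below the average of its plate-row segment, actives on both sides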;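 further: Alexa488 bead fluorescence after subtracting the streptavidin-only scavenger bead signal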
Target sequence (Q99759 whole entry, looked up, the tested form may be a part): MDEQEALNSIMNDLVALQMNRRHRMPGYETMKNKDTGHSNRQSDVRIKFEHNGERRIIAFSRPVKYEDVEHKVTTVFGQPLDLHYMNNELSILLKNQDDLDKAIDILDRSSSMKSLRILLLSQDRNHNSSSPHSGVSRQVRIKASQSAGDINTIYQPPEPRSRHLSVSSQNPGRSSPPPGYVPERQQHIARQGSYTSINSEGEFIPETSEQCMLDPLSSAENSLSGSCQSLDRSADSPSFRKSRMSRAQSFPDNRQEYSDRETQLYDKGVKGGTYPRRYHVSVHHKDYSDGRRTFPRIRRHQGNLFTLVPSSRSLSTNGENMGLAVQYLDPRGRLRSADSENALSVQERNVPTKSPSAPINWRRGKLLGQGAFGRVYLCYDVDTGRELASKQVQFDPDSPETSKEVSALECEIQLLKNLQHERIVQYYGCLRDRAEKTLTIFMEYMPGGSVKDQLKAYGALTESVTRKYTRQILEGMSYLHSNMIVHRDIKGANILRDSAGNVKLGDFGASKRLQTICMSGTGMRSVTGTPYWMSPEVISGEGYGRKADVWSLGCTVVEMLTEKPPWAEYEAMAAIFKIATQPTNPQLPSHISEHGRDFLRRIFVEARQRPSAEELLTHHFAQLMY
GRK2 inh: human GRK2 inhibition via aptamer displacement. P25098. bead flow cytometry, FAM-aptamer displacement from GRK2. inhibition of aptamer binding, % at 10 µM. hit rate 0.59% among 330,000. AID 488847;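 active means inhibition of aptamer binding above 40%, roughly 3 SD of noise, on plates passing a quality check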;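 further: median bead fluorescence of bound FAM aptamer so fluorescent compounds give negative values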
MEKK2wt confirm: raises or lowers MEK5 binding to wildtype human MEKK2, retest; shares compounds with MEKK3 PB1 HTS; binding response (% of control), % at 10 µM; bead flow cytometry, Alexa488-MEK5 binding to MEKK2 WT; actives lie on both sides; hit rate 2.4% among 5,900; in the data active means binding response below about 16% or above about 210%; inactive means in between
MEKK2mut confirm: signal of MEK5 binding to mutant human MEKK2, retest; bead flow cytometry, Alexa488-MEK5 binding to MEKK2 mutant; hit rate 2% among 5,900; shares compounds with MEKK3 PB1 HTS; percent response, % at 10 µM; in the data active means percent response mostly above about 71%, no sharp cut-off; inactive means mostly below about 38%;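 further: higher means compound restores mutant binding toward wildtype level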
MEKK3-MEK5 inh: MEKK3-MEK5 PB1 inhibition, single concentration confirmation; shares compounds with MEKK3 PB1 HTS; bead flow cytometry, Alexa488-MEK5 binding to MEKK3; hits give low values; binding response (% of control), % at 10 µM; hit rate 1.8% among 5,900; AID 1894;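 active means binding response below 72% of control, or above a set upper limit, though filed actives all read lower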;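 further: 100% = DMSO only wells and 0% = binding blocked by excess unlabeled MEK5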
Numbers without * were called inactive; x = not tested or not shown; [ ] = remark or other dose.

SMILES	MEKK2 mut-MEK5	MEKK2wt PB1 HTS	MEKK3 PB1 HTS	GRK2 inh	MEKK2wt confirm	MEKK2mut confirm	MEKK3-MEK5 inh
CCOC(=O)Cn1nc(C)n(-c2ccc(Cl)cc2)c1=O	-1	98	99	0	x	x	x
CC1CCN(C(=O)C2CCC(C)(C(=O)O)C2(C)C)CC1 (stereo not drawn)	1	109	135*	0	105	-6	104
O=C(/C(=N\Nc1ccccc1)Sc1nnnn1-c1ccccc1)c1ccccc1	-1	106	138*	2	99	-5	102
Cc1oc(-c2ccc(Cl)cc2)cc1C(=O)NC1CCN(Cc2ccccc2)CC1	50	175*	107	0	173	47	108
COc1cccc(C(C(=O)NCc2ccco2)N(C(=O)Cn2nnc3ccccc32)C2CC2)c1OC (stereo not drawn)	-16	87	82*[inhibitor]	2	105	3	103
O=C(CSc1nc2ccccc2c(=O)n1-c1ccc(F)cc1)Nc1ccc(N2CCOCC2)cc1	6	104	93	1	x	x	x
COc1ccccc1-c1ccc(Nc2cccc(C(F)(F)F)c2)nn1	2	101	98	2	x	x	x
Cc1ccc(CC(=O)N/N=C/c2ccc(OC(=O)c3ccc([N+](=O)[O-])cc3)cc2)cc1	-2	95	99	0	x	x	x
Cc1ccc2nc(N(CCCN(C)C)C(=O)c3ccco3)sc2c1	33	121	231*	0	109	12	107
O=C(CN1C(=O)NC2(CCCCC2)C1=O)NCc1cccs1	1	109	154*	0	99	-1	96
CCOC(=O)N1CCC(NC(=O)C2CCCN(Cc3nc(-c4cccc(C)c4)oc3C)C2)CC1 (stereo not drawn)	1	103	103	0	x	x	x
CC1(C)CC(=O)C(C(O)c2cccc([N+](=O)[O-])c2)C(C)(C)N1 (stereo not drawn)	25*	111	112	1	107	6	104
O=C1CSCC(=O)N1Cc1ccc(Cl)cc1Cl	-2	96	95	1	x	x	x
Cc1ccc2cc(C#N)c(SCC(=O)NCc3ccco3)nc2c1	-17	2.0*[inhibitor]	2.0*[inhibitor]	2	98	-6	100
Cc1ccc(NC(=O)c2ccc(NS(=O)(=O)c3c(C)noc3C)cc2)cc1C	5	108	103	10	x	x	x
COC(=O)C(F)(F)Sc1c(C)[nH]c2ccccc12	-8	86	79*[inhibitor]	0	105	9	106
O=c1[nH]nc(CNc2ccc(C(F)(F)F)cc2)c2ccccc12	0	103	109	1	x	x	x
CN(C)CCC(c1ccccc1)c1ccccn1 (stereo not drawn)	2	81	63	0	x	x	x
COC(=O)N1N=C(c2ccccc2)CC1(O)C(F)(F)F (stereo not drawn)	-39	-5.0*[inhibitor]	0.0*[inhibitor]	0	97	-4	102
COc1cccc(OC)c1NC(=O)Cc1nn(C)c(=O)c2ccccc12	8	123	125*	4	98	1	98
CCN(CC)S(=O)(=O)c1cc(C)c(C)cc1Br	-4	71*[inhibitor]	61*[inhibitor]	0	103	3	103
COc1ccccc1NC(=O)c1ccc2c(c1)OCO2	2	107	106	1	x	x	x
CN(C)c1ccc(S(=O)(=O)N(C)C)cc1[N+](=O)[O-]	-4	99	102	2	x	x	x
CCC(Sc1nnnn1C)C(=O)Nc1ccc(C(C)=O)cc1 (stereo not drawn)	-4	93	98	0	x	x	x
COc1cc(C#N)c(NC(=O)CN2CCN(CCO)CC2)cc1OC	-14	58	47*[inhibitor]	2	102	2	103
SMILES	MEKK2 mut-MEK5	MEKK2wt PB1 HTS	MEKK3 PB1 HTS	GRK2 inh	MEKK2wt confirm	MEKK2mut confirm	MEKK3-MEK5 inh
Cc1cccc(NC(=O)c2cc(NC(=O)CCCC(=O)O)ccc2Cl)n1	-7	91	88	0	x	x	x
O=C(CCc1nnc2ccc(N3CCCC3)nn12)Nc1cc(F)ccc1F	0	100	101	0	x	x	x
O=C(O)CN1C(=O)C(=O)N(Cc2cccc(F)c2)C1=O	4	104	103	2	x	x	x
CC(C)C(=O)NNC(=O)CSc1nc(C2CCCCC2)nc2ccccc12	2	108	140*	0	103	3	104
CS(=O)(=O)c1ccc(Cl)c(NC(=O)Cc2ccccc2F)c1	4	101	105	0	x	x	x
CCCC(=O)c1ccc(N2CCCCCC2)c(F)c1	10	101	104	4	x	x	x
Cc1onc(-c2ccccc2)c1C(=O)Nc1sc2c(c1C(N)=O)CCC2	-15	2.0*[inhibitor]	2.0*[inhibitor]	2	106	0	98
Cc1cc(C(=O)Nc2cccc(-c3ccc(N4CCOCC4)nn3)c2)ccc1[N+](=O)[O-]	x	x	x	0	x	x	x
OC(COC(c1ccc(Cl)cc1)c1ccc(Cl)cc1)CN1CCc2ccccc2C1 (stereo not drawn)	14	164*	110	0	203	63	113
Cc1cccc(NC(=O)CC2CCC2)c1	-26	-1.0*[inhibitor]	2.0*[inhibitor]	1	106	4	102
O=c1[nH]c(SCc2nc3ccccc3n2Cc2ccccc2)nc2ccccc12	-4	97	93	0	x	x	x
c1ccc(CNc2nc(-c3cccnc3)nc3ccccc23)cc1	2	95	95	0	x	x	x
CC(=O)c1ccc(OCCCC(=O)Nc2cccc(S(=O)(=O)N3CCCCCC3)c2)cc1	x	x	x	0	x	x	x
NNC(=O)Cn1nc(-c2ccccc2)c2ccccc2c1=O	-51	3.0*[inhibitor]	2.0*[inhibitor]	0	105	4	105
CCN(CC)S(=O)(=O)c1cccc(-n2c(O)c(C=Nc3ccccc3C(=O)O)c3ccccc3c2=O)c1	-6	90	95	0	x	x	x
COc1cc(/C=C/c2noc(-c3ccccc3O)n2)ccc1OC(C)=O	26	115	129*	1	98	-9	96
CC(NC(=O)c1ccc2c(c1)OCO2)c1ccccc1 (stereo not drawn)	-4	98	99	0	x	x	x
CCOc1cc(N2CCOCC2)c(OCC)cc1NC(C)C(=O)N1CCN(CC)CC1 (stereo not drawn)	2	106	97	x	x	x	x
Cc1ccc(CNC(=O)C2CC(=O)N(CCC(C)C)C2)cc1 (stereo not drawn)	-45	8.0*[inhibitor]	5.0*[inhibitor]	0	99	-8	99
O=C(Nc1ccc2c(c1)OCO2)c1ccc(NC2CC2)c([N+](=O)[O-])c1	1	112	151*	1	100	-7	101

Bioassay records (PubChem)
